From PubChem
In the library only some 2.7% were active in any assay of this set; here they are far more common.
Wnt bcat act: Wnt/beta-catenin pathway activators, primary screen, cell-based, plate reader, single point | Wnt/beta-catenin reporter cell assay, activator | activation, % at 9.35 µM | 300,000 compounds, 1.2% hits | AID 743398, 2014; in the data active = activation above about 30%, passing the limit was not always enough;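 also: 0% = neutral control wells and 100% = positive control wells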
MITF TRPM1 HTS: activators of MITF-driven TRPM1 promoter reporter, primary screen, cell-based, SK-MEL-5, luciferase, single point; SK-MEL-5 TRPM1-promoter luciferase, 24 h; % of positive control, neutral wells = 0; activation, % at 12.5 µM; 300,000 compounds, 0.75% hits;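 active = mean activation of at least 80% with every replicate also reaching 80%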;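 also: 0% = neutral control wells and 100% = parthenolide positive control wells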
CFTR F508del cor: F508del CFTR correction, initial screen, CFBE line, single point. 350,000 compounds, 0.36% hits. CFBE cells, YFP halide quenching; stimulated with forskolin plus potentiator P3; % fluorescence drop versus neutral controls. activity (quench increase), % at 7.58 µM;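 active = mean added fluorescence quench of at least 8% versus neutral control, with both replicates also reaching 8%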;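 also: cells transiently co-express mutant CFTR-F508del with the halide-sensitive YFP; corrector assay measuring rescue of mutant channel to the surface after 24 h compound exposure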
HIV Env fusion: inhibitors of HIV-1 Env-driven cell-cell fusion, primary screen, HeLa-JRFL effector, CEM21 target cells, luciferase | AID 651610, 2012 | 360,000 compounds, 1.1% hits | inhibition, % at 12.3 µM;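 active = mean replicate inhibition score of at least 50 and every replicate individually at or above 50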;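 also: 0% = plate neutral controls and 100% = maraviroc near 300 nM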
GSIS activator: GLuc luminescence reporter in INS-1E cells, primary screen for activators of glucose-dependent secretion of insulin; activation, % at 16.6 µM; INS-1E GLuc reporter insulin secretion, 2-3 h; AID 743287, 2014; 370,000 compounds, 0.61% hits;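 active = lowest replicate activation of at least 40%, so every replicate reaches that level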;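 also: 0% = median of neutral control wells and 100% = median of IBMX positive control wells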
* = called active by the depositor; i = inactive; . = no result given; ! = not active in a repeat; [ ] = dose if it differs, or a comment.

SMILES | Wnt bcat act | MITF TRPM1 HTS | CFTR F508del cor | HIV Env fusion | GSIS activator
Nc1ccc(S(=O)(=O)Nc2nccc(/C=C/c3cccc([N+](=O)[O-])c3)n2)cc1 | -2 | . | -2 | 16 | 70*
COc1ccc2c3c(n(C)c2c1)[C@@H](CO)N(C(=O)CN(C)C)CC31CN(C(=O)C2CCC2)C1 | . | . | 1 | . | 12
CCCCN1C(=O)C(=O)N(CC(=O)N2CCN(c3ccccc3)CC2)C1=O | 2 | 2 | -2 | 0 | -2
CCC1CCCCN1C(=O)CSc1nnc(-c2ccc(Cl)cc2)o1 (stereo not given) | 1 | . | 1 | 19 | 14
Cc1cccc2c(N=Nc3ccc(S(=O)(=O)Nc4ccc(Cl)cc4)cc3[N+](=O)[O-])c(O)[nH]c12 | 1 | 6 | 9.7* | 12 | 2
CNS(=O)(=O)c1cccc(C(=O)OCC(=O)c2cc(C)n(CC3CCCO3)c2C)c1 (stereo not given) | 10 | 33 | 25* | . | -8
CC1CCN(C(=O)CSc2nnc(-c3ccccc3F)o2)CC1 | 2 | 11 | 1 | -11 | 63*
CC(=O)c1cnc(Nc2cccc(C)c2)s1 | -2 | 92* | 3 | -44 | -7
Cc1ccc(S(=O)(=O)NC[C@@H]2CC[C@@H]3[C@@H](CN3Cc3cc(F)ccc3F)O2)cc1 | . | . | 2 | . | .
COc1ccc2c3c(n(C)c2c1)[C@H](CO)N(Cc1ccc2c(c1)OCO2)CC31CCN(C(=O)c2ccc3c(c2)OCO3)CC1 | . | . | -2 | . | -1
COc1cc(OC)cc(-c2noc(-c3csc([C@H]4C[C@H](O)[C@@H](CO)O4)n3)n2)c1 | 39* | . | 3 | -39 | .
COC(=O)c1ccc(Nc2nc(N3CCOCC3)nc(N3CCOCC3)n2)cc1 | 1 | 93* | -2 | 32 | 19
O=c1oc(-c2cccc(Cl)c2)nc2c1cnn2-c1ccccc1 | 3 | -6 | . | -17 | -5
COc1ccccc1-c1nnc(SCC(=O)N2CCC(C)CC2)o1 | 2 | -13 | . | . | .
C[C@H]1CCCCO[C@H](CN(C)C(=O)Nc2ccc(C(F)(F)F)cc2)[C@@H](C)CN([C@@H](C)CO)C(=O)c2cc(N(C)C)ccc2O1 | . | . | 0 | -9[16.7 µM] | 1
COCCCn1c(=O)c2sccc2n(Cc2cccc(F)c2)c1=O | 2 | . | -9 | -43 | 6
Cc1ncsc1CCOC(=O)c1cccc([N+](=O)[O-])c1 | 2 | -11 | -1 | -21 | 42*!
Cc1noc(C)c1S(=O)(=O)Nc1ccc2c(c1)C(=O)N([C@@H](C)CO)C[C@@H](C)[C@H](CN(C)S(=O)(=O)c1ccccc1)OCCCC[C@H](C)O2 | . | . | 0 | -16[16.7 µM] | -21
Cc1ccc(S(=O)(=O)Nc2ccc3c(c2)C(=O)N([C@H](C)CO)C[C@@H](C)[C@H](CN(C)S(=O)(=O)c2cccs2)O3)cc1 | . | . | 1 | . | 1
O=C(C[C@@H]1C=C[C@H](NC(=O)c2ccncc2)[C@H](CO)O1)Nc1ccc(-c2ccccc2)cc1 | . | . | 0 | -8[16.7 µM] | 0
COc1ccc(NC(=O)N2CCN(c3nc(-c4cccc(OC)c4)cs3)CC2)cc1 | . | -28 | . | 63* | -25
CC(=O)Nc1ccccc1C(=O)C(=O)Nc1ccc(C)c(C)c1 | . | 72 | -1 | -44 | 1
O=C(NC(=S)Nc1cccc([N+](=O)[O-])c1)c1ccco1 | 14 | 21 | . | -56 | 22
COc1cccc(-n2c(=O)n(Cc3ccccc3)c(=O)c3[nH]cnc32)c1C | 0 | . | -1 | 0 | 76*
COc1ccc(NC(=O)CSc2ccc(-c3sc(C)nc3C)nn2)cc1OC | -3 | 7 | 0 | i | 15
SMILES | Wnt bcat act | MITF TRPM1 HTS | CFTR F508del cor | HIV Env fusion | GSIS activator
C[C@@H]1CN([C@@H](C)CO)C(=O)c2cc(NC(=O)CCC(F)(F)F)ccc2O[C@H]1CN(C)Cc1ccncc1 | . | . | -1 | 4[16.7 µM] | 4
Cc1ccccc1S(=O)(=O)N1CC[C@@H]2[C@H]1c1cc(C#Cc3ccccc3)ccc1N[C@@H]2CO | . | . | 1 | . | 6
COc1ccc(C(=O)c2cnc[nH]2)cc1OC | 0 | -5 | 1 | 3 | 70*
COC(=O)C[C@@H]1C[C@H]2c3cc(NC(=O)NC4CCCC4)ccc3O[C@H]2[C@@H](CO)O1 | . | . | -4 | -3[16.7 µM] | -1
C[C@H](CO)N1C[C@H](C)[C@H](CN(C)Cc2ccccc2)OCCCC[C@H](C)Oc2ccc(NC(=O)Nc3ccc(C(F)(F)F)cc3)cc2C1=O | . | . | 2 | 66*[16.7 µM] | 19
Cc1ccc(S(=O)(=O)Nc2ccc3c(c2)C(=O)N([C@@H](C)CO)C[C@@H](C)[C@H](CN(C)C(=O)CCCN(C)C)OCCCC[C@H](C)O3)cc1 | . | . | -2 | 16[16.7 µM] | 9
COc1ccc(-c2nnc(SCC(C)C)o2)cc1 | 42* | 57 | 3 | -117 | -14
O=c1c2cc(F)ccc2sn1-c1ccccc1Cl | 2 | . | -2 | 22 | 202*
